Holding throughout (test): NCI-60 one-dose screen, 48 h (100 = growth as untreated, 0 = no growth, -100 = all killed)
Common to all, as to details: 10 µM unless noted

Test [1] deals with HCT-15 colon.
Test [2] concerns HT29 colon.
The test system of test [3] is SNB-75 CNS.
Test [4] has as its system SNB-19 CNS.
In test [5] the test system is U251 CNS.
Test [6] concerns PC-3 prostate.
Test [7] deals with SK-MEL-5 melanoma.
In test [8] the test system is UACC-62 melanoma.
In test [9] the test system is LOX IMVI melanoma.
For test [10], the system named is SK-MEL-28 melanoma.
The test system of test [11] is SK-MEL-2 melanoma.
Test [12] concerns EKVX NSCLC.
Test [13] deals with SN12C renal.
Test [14] concerns UO-31 renal.
The subject of test [15] is TK-10 renal.
Test [16] has as its system ACHN renal.
The subject of test [17] is CAKI-1 renal.
The subject of test [18] is A498 renal.
Test [19] relates to CCRF-CEM leukemia.
Test [20] concerns MOLT-4 leukemia.

Compounds without any hit were thinned out: in the full panel of roughly 83,000, 20% have a hit.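 How to read the values: 0–100, growth inhibition (40 = 60% inhibited); 0, no net growth; -100 to 0, cell death (-40 = 40% of starting cells died; -100 = all dead).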 Values without a mark were called inactive. Active and inactive are the calls of the source. The calls were made as follows: active = growth percent below 10; inactive = the rest.

Regarding `Clc1cccc(Nc2ncnc3ccc(-c4cncc(-n5cnnn5)c4)cc23)c1`, the growth was 70.2% in [1]; 74% in test [2]; 59.9% in [3]; 79.5% in [4]; 76.1% in [5]; 42.9% in test [6]. Besides, the growth in test [7] was 65.8%; in test [8], 85.3%; in test [9], 70.3%; in test [10] it was 97.3%; in test [11], 106%; in [12], 26.6%. Moreover, the growth in test [13] was 75%; in test [14] it was 32.1%; in test [15], 7.65% (active); in test [16], 28.9%; in test [17], 24.3%; in [18], -7.13% (active). The growth is 75.2% in test [19] and 58.9% in [20].
Consider `CN1Cn2c(ccc2C(F)(F)F)C(=O)CS1(=O)=O`, for which the growth was 105% in [1]; 105% in test [2]; 79.1% in test [3]; 105% in [4]; 101% in test [5]; 105% in test [6]. The growth in test [7] is 103%; in [8], 99.4%; in test [9] it was 99.2%; in [10], 105%; in [11], 105%; in test [12], 99.2%. Moreover, the growth is 104% in [13]; 82.9% in test [14]; 103% in test [15]; 99.4% in test [16]; 94.1% in test [17]; 96.1% in [18]. The growth was 105% in test [19] and 101% in [20].
With `COc1ccc2c(c1)c(-c1nc(-c3c[nH]c4c(Cl)nccc34)cs1)cn2C`, the growth is 64.3% in [1]; 84% in test [2]; 82.9% in test [3]; 105% in test [4]; 86.5% in test [5]; 72.6% in test [6]. Besides, the growth in test [7] is 45.4%; in test [8], 87.8%; in [9] it was 80%; in test [10], 105%; in test [11] it was 108%; in test [12], 34.8%. The growth in test [13] was 95.9%; in test [14], 90.8%; in test [15] it was 35.7%; in [16], 85.4%; in [17], 98.7%; in [18], 94.7%. Further, the growth was 93.7% in [19] and 85% in test [20].
`CN1CCN(c2ccc(Nc3ncc(C(N)=O)c(NCCCNC(=O)C4CCC4)n3)cc2)CC1`: the growth in test [1] was 111%; in test [2] it was 44.4%; in test [3], 67.7%; in test [4], 63.9%; in test [5], 67%; in test [6], 77.6%. Also, the growth is 92.3% in [7]; 108% in test [8]; 64.8% in test [9]; 103% in test [10]; 71.3% in [11]; 99.2% in [12]. The growth in test [13] was 36.3%; in test [14], 40.1%; in test [15], 39.8%; in [16], 61.8%; in test [17], 35.1%; in test [18], 137%. Also, the growth in test [19] was 14.2%; in [20], 18%.
`C=C1CCC2C3(C)COC(c4ccc(NC(C)=O)cc4)OC3CCC2(C)C1C/C=C1/C(=O)OCC1O` (stereo not given): the growth in test [1] was 63.3%; in test [2], 52.2%; in test [3] it was 63.9%; in [4], 83.6%; in test [5], 54.7%; in test [6], 42.2%. Further, the growth in test [7] was 29%; in test [8], 81%; in test [9], 55.4%; in [10], 88.6%; in test [11], 84.4%; in test [12], 39.6%. In addition, the growth is 91.6% in test [13]; 68.3% in test [14]; 75.3% in test [15]; 65.8% in test [16]; 87.7% in test [17]; 57% in [18]. Also, the values for the growth in [19] and in test [20] were 27.3% and 26.7%, respectively.
Turning to `Fc1ccc(NC(c2ccc(F)cc2)C2CCN(CCCCc3ccccc3)CC2)cc1` (stereo not given), the growth is 29.3% in test [1]; 3.89% (active) in [2]; 63.4% in [3]; 50% in [4]; 16.6% in test [5]; 35% in test [6]. Besides, the growth is -3.5% (active) in test [7]; 26% in [8]; 11.3% in test [9]; 60.1% in test [10]; 69.6% in test [11]; 52.9% in test [12]. Moreover, the growth in test [13] is 29%; in test [14] it was 38.8%; in test [15], 49%; in test [16], 53.8%; in test [17], 49.1%; in test [18], 17.2%. Further, the growth in [19] was 8.3% (active); in test [20], 4.36% (active).
As for `COc1ccc(C(=O)N/N=C/c2ccc(O)cc2O)cc1Nc1ccnc(C(F)(F)F)c1`, the growth in test [1] was 40.1%; in test [2], 37.4%; in test [3] it was 26.4%; in test [4] it was 34.2%; in test [5], 28.3%; in [6] it was 64.5%. The growth in test [7] was 24.2%; in [8], 1.67% (active); in [9] it was 8.4% (active); in test [10], 42.9%; in test [11] it was 61.5%; in test [12] it was 26.9%. The growth in [13] is 33.1%; in test [14] it was 30.4%; in test [15], 53.4%; in [16], 35.8%; in [17], 39.3%; in [18], 55.2%. Further, the growth in test [19] was 5.69% (active); in [20], 23.4%.

Source of the values: PubChem BioAssay (NCI).
